Hits are enriched below; roughly 4.1% of the tested compounds scored in any of these assays.
F508del corr = CFTR F508del correction in bronchial cells. CFBE cells, YFP halide quenching; stimulated with forskolin plus potentiator P3; % fluorescence drop versus neutral controls. activity (quench increase), % at 7.58 µM. hit rate 0.36% among 350,000. AID 720511;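 active = mean added fluorescence quench of at least 8% versus neutral control, with both replicates also reaching 8%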;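 note: cells transiently co-express mutant CFTR-F508del with the halide-sensitive YFP; corrector assay measuring rescue of mutant channel to the surface after 24 h compound exposure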
CASP6 VEID inh = caspase-6 (human) enzyme inhibition. inhibition, % at 12.5 µM. P55212. hit rate 0.53% among 350,000. purified caspase-6, Z-VEID-R110 cleavage fluorescence;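 active = mean inhibition across replicates at least about 35%, with every replicate also reaching that limit, limit read from the data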
PglD DTNB = inhibitors of Campylobacter jejuni PglD acetyltransferase; purified PglD enzyme, DTNB colorimetric CoA detection; inhibition, % at 12.5 µM; hit rate 0.098% among 360,000; AID 602405; in the data active = inhibition above about 16%, passing the limit was not always enough
HIV Env fusion = HIV envelope-mediated fusion inhibition; HeLa-JRFL Env/CEM21 cell fusion, luciferase; inhibition, % at 12.3 µM; hit rate 1.1% among 360,000; AID 651610;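 active = mean replicate inhibition score of at least 50 and every replicate individually at or above 50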
ALR H2O2 inh = human ALR oxidase inhibition via reduced H2O2. P55789. purified ALR, DTT oxidation, H2O2 HRP-luminol luminescence. inhibition, % (no concentration beside the values). hit rate 3.8% among 290,000. AID 485317;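 active = mean replicate inhibition above about 79%, with every replicate also reaching it, limit read from the data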
NSD2 HMT inh = inhibitors of human histone methyltransferase NSD2; O96028; NSD2 peptide methylation, AlphaScreen, 120 min; inhibition, % at 12.5 µM; hit rate 0.54% among 310,000; AID 743445; in the data active = inhibition above about 50%
Hits are given with their value; - = inactive; . = not tested or not shown; [ ] = remark or other dose.

SMILES	F508del corr	CASP6 VEID inh	PglD DTNB	HIV Env fusion	ALR H2O2 inh	NSD2 HMT inh
C[C@@H]1CN([C@H](C)CO)S(=O)(=O)c2ccc(-c3cccnc3)cc2O[C@@H]1CN(C)C(=O)C1CCC1	-	-	-	-	.	.
NC1=NC(=O)/C(=C/c2cc(Br)c(O)c(Br)c2)S1	-	-	.	-	-	-
CN(C)Cc1c(C(C)(C)O)[nH]c2ccccc12	-	-	.	-	.	.
CCOc1ccc(-c2cc(C(=O)NN)[nH]n2)cc1	-	-	.	.	98.8	-
COC(=O)C1=C(O)/C(=C\c2ccc(CNS(=O)(=O)c3ccccc3)o2)N=C1C	.	.	.	-	-	-
Cc1ccc(C)c(OCC(=O)Nc2nonc2NC(=O)COc2cc(C)ccc2C)c1	.	.	-	68	-	-
CCCCOc1ccc(/C=C(\C(=O)O)c2ccc(S(=O)(=O)N3CCCC3)s2)cc1	-	-	-	-	-	-
COC(=O)[C@]12C[C@H](CC(=O)NCc3ccc(OC)c(OC)c3)C(=O)N(Cc3ccccc3)C1=C[C@H](C(C)(C)C)O[C@@H]2C	-	-	.	88	.	.
O=C(C[C@@H]1CC[C@@H]2[C@H](COC[C@H](O)CN2Cc2cccc(Cl)c2)O1)NCC1CCCCC1	-	-	-	-	.	.
CCN(CC)c1ccc(NC(=S)NC(=O)C2CCC2)cc1	-	-	-	-	99	-
COc1ccc(C#Cc2ccc([C@@H]3[C@@H](CO)N4CCCCN(S(=O)(=O)c5cn(C)cn5)C[C@@H]34)cc2)cc1	-	-	-	.	.	.
N/C(=N\OC(=O)c1ccco1)c1ccc(Cl)cc1	-	-	-	-	99	-
CCOC(=O)C1CCN(C(=O)c2ccc3c(c2)C(=O)N(c2ccccc2C)C3=O)CC1	-	-	.	85	-	-
C[C@H]1CCCCO[C@@H](CN(C)Cc2ccc3c(c2)OCO3)[C@@H](C)CN([C@@H](C)CO)C(=O)c2cc(NC(=O)Nc3ccc4c(c3)OCO4)ccc2O1	-	-	-	84[16.7 µM]	.	.
COc1ccc(NC(=O)c2ccco2)cc1NC(=O)c1cccc(OC(C)C)c1	.	.	-	112.8	.	-
CO[C@H]1CN(C)C(=O)c2ccc(NC(C)=O)cc2OC[C@@H](C)N(C(=O)C2CCC2)C[C@H]1C	-	-	-	-	.	.
COc1ccccc1CNC(=O)COC(=O)c1ccc([N+](=O)[O-])o1	-	35	-	-	-	-
CC1CCN(S(=O)(=O)c2cc(C(=O)N3CCN(c4ccccc4)CC3)ccc2Br)CC1	-	-	-	72	.	-
Cc1nn(C)c(C)c1/C=C/C(=O)c1ccc(Cl)cc1Cl	-	-	.	56	-	-
Cc1nnc(SCC(=O)N(C)c2ccccc2)n1-n1cccc1	-	-	-	-	-	-
O=C1CSC(c2ccccn2)N1c1ccccc1 (configuration not stated)	-	-	-	.	99	-
CN(C(=O)CSc1nc(O)cc(=O)n1-c1ccccc1F)c1ccccc1	-	-	-	65	-	-
CN1C(=O)c2cc(NC(=O)Nc3ccccc3F)ccc2OC[C@H]2O[C@@H](CC(=O)NCCc3ccncc3)CC[C@@H]21	-	.	-	-	.	.
O=C1NN(c2cccc(Br)c2)C(=O)/C1=C\c1ccc(O)cc1	8.6	.	-	-	97.6	-
Cc1cc(=O)[nH]c(SCC(=O)NCc2ccco2)n1	.	.	-	.	-	-
SMILES	F508del corr	CASP6 VEID inh	PglD DTNB	HIV Env fusion	ALR H2O2 inh	NSD2 HMT inh
O=C(CN1CCN(c2ccc(O)cc2)CC1)Nc1cc(S(=O)(=O)N2CCCCC2)ccc1Cl	-	-	.	-	-	-
CC(=O)NC1=C(Nc2ccc(N(C)C)cc2)C(=O)c2ccccc2C1=O	-	-	-	-	100.0	-
CCOc1ccccc1NC(=O)NC1CCCc2ccccc21 (configuration not stated)	-	-	-	59	-	.
CC1=NOC(=O)/C1=C\c1ccc(-c2cccc(Cl)c2)o1	.	.	-	.	.	-
COc1ccc2c3c(n(C)c2c1)[C@H](CO)N(S(=O)(=O)c1ccc(C)cc1)CC31CN(S(=O)(=O)c2ccc(C)cc2)C1	-	.	.	.	.	.
Cc1c(NC(=O)c2ccc(C(=O)Nc3c(C)n(C)n(-c4ccccc4)c3=O)cc2)c(=O)n(-c2ccccc2)n1C	-	-	-	-	-	.
CC(C)Cc1ccc(C(C)C(N)=NCCc2ccccc2)cc1 (configuration not stated)	-	-	-	76.4	-	-
CCCSc1nc2cc(OC)c(OC)cc2c(=N)n1CCCN1CCOCC1	-	-	.	-	-	-
CC(=O)Nc1ccc2c(c1)C(=O)N(C)[C@H]1CC[C@H](CC(=O)NCc3ccc(Cl)cc3)O[C@H]1CO2	-	-	-	.	.	.
Oc1cccc(/C=N/Nc2ncnc3c2ncn3Cc2ccccc2)c1	.	.	-	-	-	-
C=CCOc1c(CNc2ccc3[nH]c(=O)[nH]c3c2)cccc1OC	-	-	.	-	99	-
COc1cc(/C=N/NC(=O)C(=O)/C=C2\NC(C)(C)Cc3ccccc32)ccc1O	-	-	.	-	82	-
COCC(=O)N1CC(=O)N2[C@@H](CO)[C@@H](c3ccc(C#Cc4cccc(OC)c4)cc3)[C@@H]2C1	-	-	.	.	.	.
CSc1ccc(C(=O)/C=C/c2ccc(N)cc2)cc1	.	.	.	-	97	-
CC(=O)N1CCN(c2ccc(NCc3ccc4c(c3)OCO4)cc2)CC1	.	.	-	-	.	-
CC(=O)c1cccc(-n2c(CCC(=O)O)ccc2-c2cccs2)c1	.	-	-	.	89	-
C[C@H]1CCCCO[C@H](CN(C)C(=O)Nc2ccc(F)cc2)[C@@H](C)CN([C@@H](C)CO)C(=O)c2cc(NC(=O)Nc3ccc(F)cc3)ccc2O1	-	-	-	62[16.7 µM]	.	.
CN(CC(=O)NC(=O)Nc1ccccc1F)Cc1ccccc1F	-	-	-	66	-	-
c1ccc(-n2nnc(-c3nccs3)n2)cc1	-	-	-	-	94.5	.
C[C@H](CO)N1C[C@H](C)[C@H](CN(C)Cc2ccc(Oc3ccccc3)cc2)Oc2ccc(NC(=O)C3CCCCC3)cc2C1=O	-	.	.	-	.	.
O=C(C[C@H]1C=C[C@H](NC(=O)c2ccc(F)cc2)[C@H](CO)O1)NCc1ccncn1	-	-	-	-	.	.
C[C@H](CO)N1C[C@H](C)[C@@H](CN(C)C(=O)c2ccncc2)Oc2cc(-c3cccc(C#N)c3)ccc2S1(=O)=O	-	-	-	-	.	.
CC1=C(C(=O)OCc2ccc3c(c2)OCO3)C(c2ccc(Cl)cc2)NC(=O)N1 (configuration not stated)	-	-	-	.	.	-
CCN(c1ccccc1)S(=O)(=O)c1ccc(C(=O)Nc2c(C)n(C)n(-c3ccccc3)c2=O)cc1	-	-	-	57.1	-	-
CCCCn1c(SCC(=O)N2CC(C)CC(C)C2)nc2cc(S(N)(=O)=O)ccc21 (configuration not stated)	.	.	-	-	-	-
C[C@H]1CN([C@@H](C)CO)C(=O)Cc2cc(NS(=O)(=O)c3cn(C)cn3)ccc2O[C@H]1CN(C)CC1CCCCC1	-	.	.	-	.	.
COC(=O)c1ccc(CSc2ncnc3c2nnn3-c2ccc(F)cc2)o1	.	.	.	.	99	-
Cc1ccc([N+](=O)[O-])cc1N=Nc1c(C)[nH]n(C(N)=S)c1=O	-	-	-	-	98	-

Compound activity: PubChem, Broad Institute
